“And” between values parts separate entries of the source, which are not always exact repeats. Equal entries are not always repeated. The source made the active and inactive calls. The call rests on the fitted dose curve; in most records, active means well fitted activation curve with a large enough effect in the repeat runs; inconclusive means weak or mixed curves; inactive means flat fitted curve, though single readings scatter.
assay: Caspase-3/7 induction in CHO-K1 cells by small molecules, qHTS assay (AID 1346980); conditions: CHO-K1 caspase-3/7 induction, Caspase-Glo luminescence, 17 h; series mostly up to 92.4 µM; caspase-3/7 activation: at the top concentration; further: nearly all actives have a fitted effect of over 15% in size
Source text: National Center for Advancing Translational Sciences [NCATS]
NIH Chemical Genomics Center [NCGC]
U.S. Environmental Protection Agency [EPA]
National Institutes of Environmental Health Sciences [NIEHS]
National Toxicology Program [NTP]
Apoptosis is a process of programmed cell death and plays a central role in the development of multicellular organisms. It is a highly regulated process and induces cell death by activating caspases, which are the members of cysteine aspartic acid-specific protease (caspase) family. Caspases involved in apoptosis are classified by their mechanism of action as initiator caspases (caspase-2, -8, -9 and -10) and executioner caspases (caspase-3, -6, and -7). Inhibition of apoptosis results in number of cancers, autoimmune diseases, inflammatory diseases and viral infection. To identify small molecule compounds that induce apoptosis, a homogeneous, luminescent Caspase-Glo 3/7 assay was used. Wild type CHO-K1 cells were used to screen Tox21 libraries for identifying caspase-3/7 activity inducers.
CHO-K1 cells were dispensed at 1,500 per well in 5uL of culture medium into white solid bottom 1536-well plates (Corning Life Sciences, Corning, NY) using a Multidrop Combi (Thermo Scientific, Waltham, MA) dispenser. The assay plates were incubated at 37 C and 5% CO2 for 5hr, and then 23nL of compounds dissolved in DMSO and positive control were transferred using a Pintool station (Wako, San Diego, CA). The assay plates were incubated at 37C and 5% CO2 for 17hr. For caspase-3/7 activity read, 4uL of Caspase-Glo 3/7 reagent (Promega Corporation, Madison, WI) was added to each well of the assay plates using Flying Reagent Dispenser (FRD, Aurora Discovery, San Diego, CA) and incubated the assay plates at room temperature for 30min. The luminescence signal was quantified using a ViewLux plate reader (Perkin Elmer, Shelton, CT).
On the % scale 0 is the no-effect control and ±100 the full control effect; potency means the concentration at half of the fitted maximal effect.

Row | SMILES | caspase-3/7 activation | Potency
1 | Cc1ccc(CCn2c3c(c4cc(Cl)ccc42)CN(C)CC3)cn1 | -1.46% [at 42.5 µM] (inactive) | –
2 | CC(C)(C)C1=CC(=O)C=C(C(C)(C)C)C1=O | 1.34% (inactive) | –
3 | c1ccc(Nc2cccc3ccccc23)cc1 | 3.08% (inactive) | –
4 | C=CCCCCCCC=C | -1.52% (inactive) | –
5 | CCOC(OCC)C(=O)c1ccccc1 | 0.591% (inactive) | –
6 | Clc1ccc(C(Cn2ccnc2)OCc2ccsc2Cl)c(Cl)c1 (stereo not given) | -2.17% [at 42.5 µM] (inactive) | –
7 | Nc1ccc2cc3ccc(N)cc3nc2c1 | – | 4.86 µM (active) and 11.9 µM (active)
8 | N[C@@H](CSSC[C@H](N)C(=O)O)C(=O)O | 0.0732% [at 0.349 µM] (inactive) | –
9 | CCCCCCCCCCCCCCNCCO | 1.65% [at 42.5 µM] (inactive) | –
10 | CCC(C)C(=O)OC (stereo not given) | -0.921% (inactive) | –
11 | CCCCOCC | -1.57% (inactive) | –
12 | COc1ccc2sc(C(=O)Nc3nnn[nH]3)c(OC(C)C)c2c1 | 0.171% (inactive) | –
13 | O=S(=O)(O)c1cc(S(=O)(=O)O)c2ccc3c(S(=O)(=O)O)cc(S(=O)(=O)O)c4ccc1c2c43 | -0.007% [at 19 µM] (inactive) | –
14 | CC(C)N=C(N)/N=C(\N)Nc1ccc(Cl)cc1 | -2.23% [at 42.5 µM] (inactive) | –
15 | O=C1OC(OC(=O)c2cccnc2Nc2cccc(C(F)(F)F)c2)c2ccccc21 (stereo not given) | -1.33% [at 42.5 µM] (inactive) | –
16 | CC(=O)O[C@@H]1C[C@@H]2CC[C@@]1(C)C2(C)C | 1.07% (inactive) | –
17 | CC(O)C#CC(C)O (stereo not given) | -3.47% (inactive) | –
18 | CC1CCCCN1CCCOC(=O)c1ccc(OC2CCCCC2)cc1 (stereo not given) | 0.953% [at 42.5 µM] (inactive) | –
19 | O=C1OC(=O)c2ccc3c4c(ccc1c24)C(=O)OC3=O | 0.331% (inactive) | –
20 | CC(=O)Nc1ccc(O)cc1 | – | inactive

Row | SMILES | caspase-3/7 activation | Potency
21 | Cc1ccc(-n2[nH]c(C)c(N=Nc3cccc(-c4cccc(C(=O)O)c4)c3O)c2=O)cc1C | 0.0563% [at 42.5 µM] (inactive) | –
22 | O=C1NCCN1CCN1CCC(c2cn(-c3ccc(F)cc3)c3ccc(Cl)cc23)CC1 | – | 26.6 µM (active)
23 | CCCC(=O)OCC(COC(=O)CCC)OC(=O)CCC | -0.0982% (inactive) | –
24 | c1ccc(Sc2ccccc2)cc1 | -1.83% (inactive) | –
25 | CSc1ccc2c(c1)N(CCC1CCCCN1C)c1ccccc1S2 (stereo not given) | – | 19.3 µM (active)
26 | CCOC(=O)N1CCC(=C2c3ccc(Cl)cc3CCc3cccnc32)CC1 | – | inactive
27 | CCCCCCCC(C)=O | -0.0652% (inactive) | –
28 | CCNc1nc(NC(C)CC)nc(OC)n1 (stereo not given) | -0.0323% (inactive) | –
29 | O=C(O)CCn1c2c(c3ccccc31)C[C@H](NS(=O)(=O)c1ccc(F)cc1)CC2 | -0.0785% [at 42.5 µM] (inactive) | –
30 | Cn1cnc2ncnc(N)c21 | 0.106% [at 42.5 µM] (inactive) | –
31 | COc1ccccc1C=O | -2.35% (inactive) | –
32 | N#CSCSc1nc2ccccc2s1 | – | 6.86 µM (active)
33 | C/C=C/C(=O)Oc1c(CCCCCC(C)C)cc([N+](=O)[O-])cc1[N+](=O)[O-] | – | 48.6 µM (active)
34 | COc1cccc(O)c1 | 0.0484% (inactive) | –
35 | CO[Si](CCC1CCC2OC2C1)(OC)OC (stereo not given) | 1.7% (inactive) | –
36 | CCOC(=O)CN | -0.0409% (inactive) | –
37 | C/C=C/C=N/NC(=O)c1ccncc1 | -0.053% [at 42.5 µM] (inactive) | –
38 | CN1CCN(C2Cc3ccccc3Sc3ccc(Cl)cc32)CC1 (stereo not given) | 0.894% [at 42.5 µM] (inactive) | –
39 | CC(C)OC(=O)c1cc(C(=O)OC(C)C)cc([N+](=O)[O-])c1 | -2.59% (inactive) | –
40 | CS(C)(=O)=O | 0.136% (inactive) | –
